Where “and” joins values, the source holds several entries; their conditions need not be identical. Identical values can stand only once. Inconclusive results are not listed. The source holds several records for some structures; these can differ, active in one and inactive in another. Calls of active or inactive are those of the source. The calls were made as follows: active = hit-call score of the fitted dose curve at least 0.9, where 1 is the maximum; inconclusive = response in the unintended direction; inactive = score below 0.9.

Sequence of Estrogen receptor (Homo sapiens) + Estrogen receptor beta (Homo sapiens) (P03372 whole entry, looked up, the tested form may be a part): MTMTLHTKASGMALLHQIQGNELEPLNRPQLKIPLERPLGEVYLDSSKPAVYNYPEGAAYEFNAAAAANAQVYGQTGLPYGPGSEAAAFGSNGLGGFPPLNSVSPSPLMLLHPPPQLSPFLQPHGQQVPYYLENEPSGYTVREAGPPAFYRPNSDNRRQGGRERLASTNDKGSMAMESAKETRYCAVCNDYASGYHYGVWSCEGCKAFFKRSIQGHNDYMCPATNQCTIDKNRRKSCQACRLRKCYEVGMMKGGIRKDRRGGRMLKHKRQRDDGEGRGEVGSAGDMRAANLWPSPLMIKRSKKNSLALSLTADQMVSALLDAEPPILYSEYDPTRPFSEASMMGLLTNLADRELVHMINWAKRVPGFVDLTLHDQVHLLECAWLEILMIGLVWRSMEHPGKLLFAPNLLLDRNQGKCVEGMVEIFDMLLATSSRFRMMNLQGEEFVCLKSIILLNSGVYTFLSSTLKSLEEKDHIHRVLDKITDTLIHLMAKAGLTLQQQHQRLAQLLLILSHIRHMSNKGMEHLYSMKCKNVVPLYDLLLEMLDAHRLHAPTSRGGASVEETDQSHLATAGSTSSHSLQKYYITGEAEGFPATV
Sequence of Estrogen receptor (Homo sapiens) + Estrogen receptor beta (Homo sapiens) (Q92731 whole entry, looked up, the tested form may be a part): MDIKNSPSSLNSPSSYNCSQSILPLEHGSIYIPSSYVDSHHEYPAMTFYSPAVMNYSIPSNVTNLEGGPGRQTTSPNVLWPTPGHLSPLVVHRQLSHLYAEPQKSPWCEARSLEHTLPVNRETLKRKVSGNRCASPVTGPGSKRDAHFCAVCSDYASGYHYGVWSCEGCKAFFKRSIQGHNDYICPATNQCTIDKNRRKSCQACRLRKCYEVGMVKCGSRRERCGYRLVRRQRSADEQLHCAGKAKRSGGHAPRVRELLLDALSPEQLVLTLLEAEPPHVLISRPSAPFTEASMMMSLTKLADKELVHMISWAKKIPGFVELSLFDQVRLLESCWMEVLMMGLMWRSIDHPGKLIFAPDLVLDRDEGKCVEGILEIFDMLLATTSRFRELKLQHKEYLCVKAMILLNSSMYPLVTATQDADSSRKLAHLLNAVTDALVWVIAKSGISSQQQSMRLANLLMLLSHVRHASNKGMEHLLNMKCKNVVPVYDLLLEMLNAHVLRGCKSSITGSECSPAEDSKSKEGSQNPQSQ
Sequence of Estrogen receptor (Homo sapiens) (P03372 whole entry, looked up, the tested form may be a part): as the sequence (P03372 whole entry, looked up, the tested form may be a part) above

One test deals with Estrogen receptor (Homo sapiens) (UniProt P03372). The test can be described thus: OT_ER_ERaERa_0480: Odyssey Thera (OT) 8-hour HEK293T Protein-Complementation Assay for Estrogen Receptor-alpha/-alpha Homodimer (AID 2283351).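 Also: rise in fluorescence from reassembled reporter fragments on ERα LBD homodimer in nucleus or whole cell.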 In outline:
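HEK293T cells stably expressing a PCA pair of ER alpha LBD (residues 310-547) were dosed for 8 hours. The gain in fluorescence intensity, nuclear for agonists and whole-cell for antagonists, was measured by laser scanning cytometry against DMSO vehicle.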
Take `CC(=O)S[C@@H]1CC2=CC(=O)CC[C@]2(C)[C@H]2CC[C@@]3(C)[C@@H](CC[C@@]34CCC(=O)O4)[C@H]12`: the molecule was classed as inactive.
Same read-out and setting: as for `CCCCOC(=O)C(C)Oc1ccc(Oc2ccc(C(F)(F)F)cn2)cc1` (stereo not drawn), the entry is “inactive”; as for `C[C@]12C[C@H](O)[C@H]3[C@@H](CCC4=CC(=O)CC[C@@]43C)[C@@H]1CC[C@@H]2C(=O)CO`, “inactive”.
For `O=C(c1ccccc1)C1CCCCC1`, the AC50 (in general, the concentration at which the activity in the assay is half-maximal) is 56.4 µM (active) and 39.5 µM (active); the call was inactive.
As for `COc1c(Cl)ccc(Cl)c1C(=O)O`, the molecule was classed as inactive.
`CCSC(=O)N(CC(C)C)CC(C)C`: the molecule was classed as inactive.
With `COCCO`, the outcome was inactive.
For the molecule `CCN(Cc1c(F)cccc1Cl)c1c([N+](=O)[O-])cc(C(F)(F)F)cc1[N+](=O)[O-]`, the AC50 is 9.68 µM (active).
Consider `c1ccc2[nH]c(-c3cscn3)nc2c1`, for which the outcome was inactive.
Regarding `CCCOC(=O)c1ccc(C(=O)OCCC)nc1`, the molecule was classed as inactive.
For the molecule `O=C(O)c1ccccc1`, the call was inactive.
Take `CSC(=O)c1cccc2nnsc12`: the molecule was called inactive.
With `CCOC(=O)c1ccc(O)cc1`, the AC50 is 59.9 µM (active) and 41.1 µM (active) and 59.6 µM (active); the result was inactive.
Take `O=C(Nc1ccc([N+](=O)[O-])cc1Cl)c1cc(Cl)ccc1O`: the call was inactive.
Consider `CCCN(CCC)c1c([N+](=O)[O-])cc(C(F)(F)F)c(N)c1[N+](=O)[O-]`, for which the outcome was inactive.
On to `O=C(c1ccc(O)cc1O)c1ccc(O)cc1O`, for which the AC50 is 6.81 µM (active) and 6.26 µM (active) and 6.64 µM (active).
Take `CCOC(=O)C(C)Oc1ccc(Oc2cnc3cc(Cl)ccc3n2)cc1` (stereo not drawn): the molecule was classed as inactive.

The next test addresses Estrogen receptor (Homo sapiens) + Estrogen receptor beta (Homo sapiens) (UniProt P03372+Q92731). The test can be described thus: OT_ER_ERaERb_0480: Odyssey Thera (OT) 8-hour HEK293T Protein-Complementation Assay for Estrogen Receptor-alpha/-beta Heterodimer (AID 2283352). The method, boiled down: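 Fluorescence intensity readout from a protein-fragment complementation reporter in HEK293T; ER-alpha/ER-beta LBD heterodimer. Dosing 8 h. Gain-of-signal fit relative to DMSO negative control; laser scanning cytometry of whole-well cell population.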
On to `CC(=O)S[C@@H]1CC2=CC(=O)CC[C@]2(C)[C@H]2CC[C@@]3(C)[C@@H](CC[C@@]34CCC(=O)O4)[C@H]12`, for which the result was inactive.
The same measure, in the same setting: as for `CCCCOC(=O)C(C)Oc1ccc(Oc2ccc(C(F)(F)F)cn2)cc1` (stereo not drawn), the entry is “inactive”; as for `C[C@]12C[C@H](O)[C@H]3[C@@H](CCC4=CC(=O)CC[C@@]43C)[C@@H]1CC[C@@H]2C(=O)CO`, “inactive”.
`COc1c(Cl)ccc(Cl)c1C(=O)O`: the outcome was inactive.
Take `CCSC(=O)N(CC(C)C)CC(C)C`: the outcome was inactive.
In the case of `CCN(Cc1c(F)cccc1Cl)c1c([N+](=O)[O-])cc(C(F)(F)F)cc1[N+](=O)[O-]`, the concentration at half-maximal activity (AC50) was 7.66 µM (active).
On to `CCCOC(=O)c1ccc(C(=O)OCCC)nc1`, for which the outcome was inactive.
Turning to `O=C(O)C1(C(=O)Nc2ccc(Cl)cc2Cl)CC1`, the result was inactive.
For `CC(C)CCCCCCc1ccc(O)cc1`, the half-maximal activity concentration (AC50) is 1.36 µM (active) and 1.78 µM (active) and 1.89 µM (active).
Consider `CCOC(=O)c1ccc(O)cc1`, for which the concentration at half-maximal activity (AC50) was 30.6 µM (active) and 27.1 µM (active) and 28 µM (active); the result was inactive.
Consider `O=C(Nc1ccc([N+](=O)[O-])cc1Cl)c1cc(Cl)ccc1O`, for which the outcome was inactive.
For `CCCN(CCC)c1c([N+](=O)[O-])cc(C(F)(F)F)c(N)c1[N+](=O)[O-]`, the concentration at half-maximal activity (AC50) is 0.428 µM (active).
The same measure, in the same setting: the figure for `O=C(c1ccc(O)cc1O)c1ccc(O)cc1O` is 2.03 µM (active) and 1.72 µM (active) and 2.14 µM (active).
